Screening data as filed in PubChem.
Many of the other results were omitted from the sample, so hits are more common in it than they were.
VACV mCherry inh = inhibitors of vaccinia virus infection (mCherry reporter signal); Vaccinia virus mCherry reporter infection, fluorescence; Potency, µM (top dose mostly 36.5 µM), inactives show at the top dose activity change, negative = inhibition, most hits filed as inhibitors; 0.63% of 310,000 active; calls by dose curve; tested in A549 cells; further: potency means the concentration at half of the fitted maximal effect; on the % scale 0 is the no-effect control and ±100 the full control effect; nearly all actives have a fitted effect of over 35% in size
Shiga inhibitor = Shiga toxin inhibition; Vero cells, Shiga toxin protein synthesis inhibition reporter; inhibition, % at 38.7 µM; 9.2% of 290,000 active; in the data active means inhibition mostly above about 28%, no sharp cut-off; inactive means mostly below about 43%; further: 0% is about no effect
Lassa entry inh = Lassa virus entry inhibition; Lassa virus pseudotype entry inhibition, cell reporter; 1.2% of 300,000 active; Potency, µM (top dose mostly 37.9 µM), inactives show top-dose activity change, negative = inhibition, actives largely listed as inhibitors; calls by dose curve; tested in HEK293 cells; further: potency means the concentration at half of the fitted maximal effect; on the % scale 0 is the no-effect control and ±100 the full control effect; nearly all actives have a fitted effect of over 50% in size
Marburg entry inh = Marburg virus entry inhibition; Marburg virus pseudotyped entry inhibition, cell reporter; Potency, µM (highest dose often 37.8 µM), for the others: at the highest dose activity change, negative = inhibition, most hits filed as inhibitors; 1.8% of 300,000 active; calls by dose curve; tested in HEK293 cells; further: potency means the concentration at half of the fitted maximal effect; on the % scale 0 is the no-effect control and ±100 the full control effect
Vaccinia Venus = vaccinia inhibition (Venus reporter); Vaccinia virus Venus reporter expression, fluorescence; Potency, µM (titrated, usually from 36.5 µM), for the others: at the top dose activity change, negative = inhibition, most hits filed as inhibitors; 0.46% of 330,000 active; calls by dose curve; tested in A549 cells; further: potency means the concentration at half of the fitted maximal effect; on the % scale 0 is the no-effect control and ±100 the full control effect; nearly all actives have a fitted effect of over 30% in size
Cycloheximide cs = counter-screen hit for Shiga toxin inhibitors, cycloheximide. cell reporter, cycloheximide protein synthesis inhibition counterscreen. max response, %. 12% of 300,000 active; in the data active means max response mostly above about 13%, no sharp cut-off; inactive means mostly below about 14%; further: read at 38.3 µM for the half of the compounds with a filed dose; 0% is about no effect
Starred values were filed as active, the others as inactive; [ ] = remark or other dose.

O=C(CN1C(=O)C2CC=CCC2C1=O)N1CCN(c2ccc([N+](=O)[O-])cc2)CC1 (centres undefined) was read as VACV mCherry inh -11%, Shiga inhibitor 18, Lassa entry inh -13%, Marburg entry inh inconclusive, Vaccinia Venus -2% and Cycloheximide cs 3.
For Cc1ccc(CNC(=O)C2COc3ccccc3O2)cc1 (centres undefined) the results were VACV mCherry inh -20%, Shiga inhibitor 35, Vaccinia Venus -7% and Cycloheximide cs 26*.
For Cc1noc(C(=O)Nc2cccc(O)c2)c1Cl the results were VACV mCherry inh inconclusive, Shiga inhibitor 76*, Lassa entry inh -1%, Marburg entry inh 13%, Vaccinia Venus 8% and Cycloheximide cs 43*.
`Cc1cc(N2CCN(c3ccccc3F)CC2)nc2cc(O)ccc12` gave VACV mCherry inh -7%, Shiga inhibitor 95*, Lassa entry inh 16%, Marburg entry inh inconclusive, Vaccinia Venus -18% and Cycloheximide cs 25*.
For c1ccc2c(c1)NC1(CCCC1)n1c-2nc2ccccc21 the results were VACV mCherry inh -4%, Shiga inhibitor 92*, Lassa entry inh -2%, Marburg entry inh inconclusive, Vaccinia Venus -22% and Cycloheximide cs 27*.
Screening CC(NC(=O)c1ccccc1)C(=O)NC1CCCc2ccccc21 (centres undefined) returned VACV mCherry inh -12%, Lassa entry inh 13%, Marburg entry inh inconclusive and Vaccinia Venus -3%.
CC(C)c1ccc(N(C(=O)c2snc(C(N)=O)c2N)C(C(=O)NC2CCCC2)c2ccncc2)cc1 (centres undefined) was read as VACV mCherry inh -30%, Shiga inhibitor 27, Lassa entry inh -30%[46.1 µM], Marburg entry inh inconclusive, Vaccinia Venus -16% and Cycloheximide cs 15*.
O=C(C1CCC1)N1CCN(c2ccnc3cc(Cl)ccc23)CC1 was read as Shiga inhibitor 6 and Cycloheximide cs -2.
Screening O=C(NCc1nc2ccccc2[nH]1)c1ccccc1F returned VACV mCherry inh inactive[7.34 µM], Shiga inhibitor 72*, Lassa entry inh inconclusive, Marburg entry inh 0%[46.1 µM], Vaccinia Venus -2%[7.34 µM] and Cycloheximide cs 33*.
`O=C(NCCO)c1nc2ccccc2s1` gave VACV mCherry inh inactive, Shiga inhibitor 37*, Lassa entry inh 22%, Marburg entry inh 8%, Vaccinia Venus -6% and Cycloheximide cs 17.
`Clc1nc(CN2CCCCC2)nc2sc3c(c12)CCCC3` gave VACV mCherry inh -18%, Shiga inhibitor 30, Vaccinia Venus inconclusive and Cycloheximide cs 31.
Screening CCCCC(=O)Nc1nnc(/C=C/c2ccc(OC)cc2)s1 returned Shiga inhibitor -6 and Cycloheximide cs -1.
For COc1ccc(/C=N/NC(=O)CSc2ccccc2)cc1OC the results were VACV mCherry inh -10%, Shiga inhibitor 13, Lassa entry inh inconclusive, Marburg entry inh 21%, Vaccinia Venus -9% and Cycloheximide cs 14*.
`CCOc1ccc(NC(=O)Cn2cnc3nc4c(cc3c2=O)CCCC4)cc1` gave VACV mCherry inh -10%, Lassa entry inh 9%[46.1 µM] and Vaccinia Venus -10%.
For Cc1ccccc1N/C(SCc1ccc(Cl)cc1)=C(/C#N)C(=O)NCc1ccco1 the results were Shiga inhibitor 112*, Lassa entry inh inconclusive, Marburg entry inh inconclusive and Cycloheximide cs 41*.
Screening COc1ccc2cc(-c3cc(C(=O)O)c4ccccc4n3)ccc2c1 returned VACV mCherry inh 10µM*, Shiga inhibitor -32, Lassa entry inh 0.35µM*, Marburg entry inh 0.71µM*, Vaccinia Venus 4% and Cycloheximide cs -7.
`C=C1c2ccccc2O[C@H](C(=O)OCC)[C@H]1OC` gave VACV mCherry inh inactive and Vaccinia Venus -7%.
Screening N#C/C(=C\C=C\c1ccccc1[N+](=O)[O-])C(=O)NCc1ccccc1 returned VACV mCherry inh -30%, Shiga inhibitor 26, Lassa entry inh 10µM*, Marburg entry inh inconclusive, Vaccinia Venus -17% and Cycloheximide cs 31*.
`CCNC(=O)COC(=O)c1cc(C)n(-c2ccccc2)c1C` gave VACV mCherry inh inactive, Shiga inhibitor 62*, Lassa entry inh 5%[46.1 µM], Marburg entry inh 4%[46.1 µM], Vaccinia Venus -9% and Cycloheximide cs 41*.
`O=C(NC1CCC(Oc2ccc(C(=O)O)cc2)CC1)NC12CC3CC(CC(C3)C1)C2` (centres undefined) gave VACV mCherry inh inactive and Vaccinia Venus -14%.
